# Records with an inconclusive call do not appear. Where a call stands in place of a potency, no number is given. Activity calls are given as the source filed them. Calls follow the shape of the dose curve; as a rule, active = well fitted curve in the direction sought with a large enough effect; inconclusive = small, poorly fitted or top-dose-only effect, or another doubt; inactive = no such curve, though single readings can be large; an effect the other way counts as inactive or inconclusive.
# Legend:
# [1] = target: Aldehyde dehydrogenase, mitochondrial (Homo sapiens) (UniProt P05091); assay: qHTS for Inhibitors of the Aldehyde Dehydrogenase Family (ALDH2) Primary screen (AID 2061308); also: nearly all actives have a fitted effect of over 55% in size
# [2] = target: Retinaldehyde dehydrogenase 3 (Homo sapiens) (UniProt P47895); assay: qHTS for Inhibitors of the Aldehyde Dehydrogenase Family (ALDH1A3) Primary screen (AID 2061315)
Compound,Potency [1],Potency [2]
O=C(Nc1ncc(Cc2cccc(C(F)(F)F)c2)s1)c1ccc(-c2cccc([N+](=O)[O-])c2)o1,inactive,inactive
Cc1ccc(OCCn2c(CCNC(=O)c3ccc(Br)cc3)nc3ccccc32)cc1,inactive,inactive
COc1ccccc1-c1nnc(SCC#CCOC(=O)c2ccc(F)cc2)o1,inactive,inactive
O=[S+]([O-])(Nc1ccc(N2CCNCC2)cc1)c1ccc(NCc2ccc(Br)cc2O)cc1,inactive,inactive
CCCCCCNC(=O)Nc1nnc(-c2ccncc2)s1,inactive,inactive
CCCCN(C)C(=O)Cn1nc(-c2ccc(C(C)(C)C)cc2)ccc1=O,inactive,inactive
Cc1cc(-c2nnc3n2CCCCC3)c(C)n1-c1cccc(C(F)(F)F)c1,inactive,inactive
CC(=O)N1CCc2cc(S(=O)(=O)N3CCN(S(=O)(=O)c4c(F)cccc4F)CC3)ccc21,inactive,inactive
Cc1nc(N2CCOCC2)c2nc(-c3ccccc3)n(CCN3CCCC3)c2n1,inactive,inactive
Cc1ccc(CNc2ncc(N3CCCCC3)cn2)cc1,inactive,inactive
O=C(COC(=O)CNC(=O)C1CCCCC1)Nc1ccccc1Cl,inactive,inactive
O=C1CCc2cc(S(=O)(=O)Nc3cccc(C(F)(F)F)c3)ccc2N1,inactive,inactive
Clc1cccc(CSc2nc3ncc(Br)cc3[nH]2)c1,inactive,inactive
COc1cc(O)c(C(CC(=O)N2CCC(c3ccccc3)CC2)c2ccc3c(c2)OCO3)c(OC)c1 (stereo not drawn),inactive,inactive
Cc1ccc(S(=O)(=O)Nc2cnccc2C(=O)Nc2nc(-c3cccc(F)c3)cs2)cc1,inactive,inactive
O=C(Cn1nc(C2CCCCC2)ccc1=O)NCCc1ccccc1,inactive,inactive
O=C1CCc2cc(S(=O)(=O)Nc3ccc4c(c3)CCC4)ccc2N1,inactive,inactive
CC(Oc1ccc2[nH]nc(/C=C/c3cnn(CCO)c3)c2c1)c1c(Cl)cncc1Cl (stereo not drawn),inactive,inactive
NC(=O)C1CCN(c2cc(-c3ccc4c(c3)OCCCO4)ncn2)CC1,inactive,inactive
O=C(Nc1ccc(Cl)c([N+](=O)[O-])c1)Nc1nnc(C2CCCCC2)s1,inactive,inactive

Compound,Potency [1],Potency [2]
COc1ccnc(NC(=S)N2CCN(c3ncc(C(F)(F)F)cc3Cl)CC2)c1,inactive,inactive
CCOc1ccc(-c2csc(N3CCC(C(N)=O)CC3)n2)cc1,inactive,inactive
Cc1ccc(NS(=O)(=O)c2ccc3c(c2)CCCC(=O)N3)cc1C,inactive,inactive
Cc1nc(NC2CCCCC2)c2nc(-c3ccccc3)n(CCN(C)C)c2n1,inactive,inactive
N#Cc1ncc(C(=O)OCC(=O)NC2C3CC4CC(C3)CC2C4)cn1 (stereo not drawn),inactive,inactive
CC(=O)Nc1sc2c(c1-c1ccccc1)CCNC2,inactive,inactive
CC(=O)Nc1sc2c(c1Br)CCNC2,inactive,inactive
CN(CCc1cccs1)c1ncnc2ccc(-c3ccc4c(c3)OCO4)cc12,inactive,inactive
N#Cc1c(Oc2ccc(F)c(NC(=O)Cc3cccc(C(F)(F)F)c3)c2)ccc2nc(NC(=O)C3CC3)sc12,inactive,inactive
NC(=O)c1ccc(-c2noc(-c3ccccc3F)n2)cc1,inactive,inactive
COc1cccc(NC(=S)N2CCN(c3cccc(Cl)c3Cl)CC2)n1,inactive,inactive
CCOC(=O)c1ccoc1-c1ccc2ncnc(N(C)Cc3sccc3C)c2c1,inactive,inactive
COc1cc(OC)c2c(c1)OC(=O)CC2c1ccc2c(c1)OCO2 (stereo not drawn),inactive,inactive
c1nc(OCc2cnc[nH]2)c2cc(-c3ccc4c(c3)OCO4)ccc2n1,inactive,inactive
CC(=O)O[C@H]1C(=O)[C@@]2(C)[C@H]([C@H](OC(=O)c3ccccc3)[C@]3(O)C[C@H](OC(=O)[C@H](O)[C@@H](NC(=O)c4ccccc4)c4ccccc4)C(C)=C1C3(C)C)[C@]1(OC(C)=O)CO[C@@H]1C[C@@H]2O,inactive,inactive
COc1ccnc(NC(=S)N2CCN(c3cccc(C(F)(F)F)n3)CC2)c1,inactive,inactive
CC(=O)Nc1sc2c(c1-c1ccc(C)cc1)CCNC2,inactive,inactive
Cc1cc(NS(=O)(=O)c2ccc(N(C)C(=O)Cc3ccc(Cl)c(Cl)c3)cc2)no1,inactive,inactive
COc1cc(NS(=O)(=O)c2ccc(C)cc2)cc(C(=O)Nc2nc(-c3ccccc3)cs2)c1,inactive,inactive
